Data reported in PubChem BioAssay AID624330 (Southern Research Specialized Biocontainment Screening …, 2012).
Out of some 340,000 compounds screened, about 2,100 (0.62%) were called active.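 Rule for the calls: active = first-screen hits whose inhibition reached a set limit at any dose in the follow-up dose series; inconclusive = inhibition above the set first-screen limit but never retested; inactive = the rest.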 These entries were drawn from the full list. Results with a measured potency or affinity are listed apart.

biological target: Rac GTPase-activating protein 1 (Homo sapiens) (UniProt Q9H0H5); test: MgcRacGAP GTPase-activating activity inhibitors, confirmation, biochemical, ADP Hunter fluorescence, primary and confirmatory (AID 624330); conditions: MgcRacGAP-stimulated Rac1 GTP hydrolysis, at 30 µM, stronger effect = higher value, GST-tagged Rac1 F28L mutant substrate;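 note: fluorescence reports GDP produced by GAP-driven GTP hydrolysis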
Sequence (Q9H0H5 whole entry, looked up): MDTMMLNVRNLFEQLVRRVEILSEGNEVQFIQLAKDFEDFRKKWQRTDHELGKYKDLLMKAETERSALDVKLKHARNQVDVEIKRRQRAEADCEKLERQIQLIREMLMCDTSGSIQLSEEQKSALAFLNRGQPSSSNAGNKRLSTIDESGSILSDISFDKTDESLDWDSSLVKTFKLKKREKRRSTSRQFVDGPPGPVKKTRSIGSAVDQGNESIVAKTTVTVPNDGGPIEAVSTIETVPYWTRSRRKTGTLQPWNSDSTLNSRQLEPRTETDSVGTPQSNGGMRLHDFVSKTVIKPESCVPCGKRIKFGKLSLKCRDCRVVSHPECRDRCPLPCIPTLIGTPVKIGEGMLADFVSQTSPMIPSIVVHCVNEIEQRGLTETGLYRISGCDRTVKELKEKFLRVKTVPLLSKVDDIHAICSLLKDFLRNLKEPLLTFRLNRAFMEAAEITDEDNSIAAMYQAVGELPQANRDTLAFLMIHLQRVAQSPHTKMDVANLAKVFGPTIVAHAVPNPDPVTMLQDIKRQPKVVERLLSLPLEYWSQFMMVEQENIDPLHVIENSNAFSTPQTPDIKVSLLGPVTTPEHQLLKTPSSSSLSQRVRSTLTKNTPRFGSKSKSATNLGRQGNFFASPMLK

Row | SMILES | inhibition
1 | COc1ccc(-c2cc([C@H]3[C@H]4C=CC[C@@H](C)[C@@H]4C(=O)N3Cc3ccccc3)ccc2F)cc1 | 4.49% (inactive)
2 | CCC(C)N(C(=O)COC(=O)c1ccc(=O)n(Cc2ccccc2)n1)C1CCS(=O)(=O)C1 (stereo not drawn) | 2.85% (inactive)
3 | CSc1nc(C(=O)N2CCc3c([nH]c4ccccc34)C2c2ccccn2)cs1 (stereo not drawn) | 3.69% (inactive)
4 | CCCCNC(=O)Cn1c(=O)c2c(ncn2CCC(C)C)n(Cc2ccccc2)c1=O | 6.76% (inactive)
5 | CCOC(=O)/C=C1\SCC(=O)N1CC(=O)NC(c1ccccc1)c1ccccc1 | 5.26% (inactive)
6 | CN(CC(=O)Nc1cccc(F)c1)C(=O)CSc1ccccc1 | 1.63% (inactive)
7 | COc1ccccc1N1CCN(/N=C\c2ccccc2)CC1 | -17.8% (inactive)
8 | COc1ccccc1N1CCN(/N=C/c2cccc(OC)c2O)CC1 | -28.4% (inactive)
9 | COc1ccccc1N1CCN(/N=C/c2cccc(O)c2)CC1 | 10.5% (inactive)
10 | COc1ccccc1N1CCN(/N=C/c2cc(OC)c(OC)c(OC)c2)CC1 | -2.37% (inactive)
11 | CC1CCCCC1NC(=O)CSc1nnc(CC(=O)Nc2ccccc2F)n1C (stereo not drawn) | 5.96% (inactive)
12 | O=C(C[C@@H]1C/C=C/CC[C@@H](Cc2ccc(F)cc2)C(=O)OCCNC1=O)N[C@H](CO)Cc1ccccc1 | 3.03% (inactive)
13 | COCC1CCN(Cc2cn(C)nc2-c2cccc(Cl)c2)C1 (stereo not drawn) | 1.3% (inactive)
14 | O=C(CCc1nnc2ccc(NCc3ccc(F)cc3)nn12)NC1CCCC1 | 12.4% (inactive)
15 | CC(C)C(=O)N(Cc1ccc2c(c1)OCO2)Cc1ccccn1 | 7.22% (inactive)
16 | c1ccc(CNCc2ccc3c(c2)OCO3)nc1 | 4.13% (inactive)
17 | O=C(CN1CCCc2ccccc21)Nc1cccc(S(=O)(=O)N2CCCC2)c1 | 9.73% (inactive)
18 | CNCc1c(C)nn(-c2ccccc2)c1C | 8.94% (inactive)
19 | CCn1ccnc1CN(C)Cc1nc(-c2ccccc2)no1 | -3.37% (inactive)
20 | CC(=O)Nc1ccc(NC(=O)CSCc2ccccc2Cl)cc1 | 10.3% (inactive)
21 | C/C(=N\NC(=O)CSCc1ccccc1Cl)c1cccc(NC(=O)c2ccccc2)c1 | 4.95% (inactive)
22 | Cc1ccccc1Nc1nc(N)nc(COC(=O)c2ccc3c(c2)OCCO3)n1 | 12.6% (inactive)
23 | O=C(Nc1ccccc1C(=O)Nc1ccc(F)cc1)c1ccco1 | 6.4% (inactive)
24 | CCOc1ccc(S(=O)(=O)N2CCN(C(=O)c3ccc(C)c(S(=O)(=O)N4CCOCC4)c3)CC2)cc1 | 5.86% (inactive)

Row | SMILES | inhibition
25 | COc1cc(OC)c(OC)cc1CN1CCN(C(=O)CC(C)C)CC1 | 12.8% (inactive)
26 | COc1ccc(CN2CCN(C(=O)CC(C)C)CC2)cc1 | 26.1% (inactive)
27 | CCOc1cc(CN2CCCCCC2)ccc1OC | 25.5% (inactive)
28 | COc1ccc(CN2CCN(C(=O)CC(C)C)CC2)cc1Br | 26.2% (inactive)
29 | COc1ccc(C(=O)N2CCN(Cc3cc(OC)c(O)c(OC)c3)CC2)cc1OC | 18.5% (inactive)
30 | COc1ccc(C(=O)N2CCN(C(=O)CC(C)C)CC2)cc1OC | -1.21% (inactive)
31 | C=CCN1C(=O)c2ccc(C(=O)N(C)CC(=O)Nc3ccccc3Cl)cc2C1=O | -7.53% (inactive)
32 | CCOC(=O)c1ccc(NC(=O)c2nc[nH]c2C(=O)NCCCNC(=O)c2[nH]cnc2C(=O)Nc2ccc(C(=O)OCC)cc2)cc1 | -0.79% (inactive)
33 | COc1ccc(N=Cc2c(O)c3ccccc3oc2=O)cc1 | 10.7% (inactive)
34 | COC(=O)c1ccccc1NC(=S)NC(=O)COc1ccccc1Cl | 2.61% (inactive)
35 | CCOc1ccc(-n2c(-c3ccco3)n[nH]c2=S)cc1 | 15.8% (inactive)
36 | O=C(COC(=O)c1cccs1)NCCc1ccc(F)cc1 | 4.76% (inactive)
37 | CN1CCN(CC(=O)N2c3ccccc3C(C)(c3ccccc3)CC2(C)C)CC1 (stereo not drawn) | 10.3% (inactive)
38 | CC1CC(C)(C)N(C(=O)CN2C(=O)CCC2=O)c2ccccc21 (stereo not drawn) | -0.11% (inactive)
39 | Cc1ccc2c(c1)C(C)CC(C)(C)N2C(=O)NC1CCCCC1 (stereo not drawn) | 3.06% (inactive)
40 | CC1CC(C)(C)N(C(=O)CN2C(=O)c3ccccc3C2=O)c2ccccc21 (stereo not drawn) | 2.35% (inactive)
41 | CCN(CC)C(=O)[C@H]1C[C@H](CC(=O)NCCCN(C)C)C(=O)N2CCc3c([nH]c4ccc(Cl)cc34)[C@]12C | 4.62% (inactive)
42 | O=C(NCc1ccccn1)C12CC3CC(CC(C3)C1)C2 | 3.08% (inactive)
43 | O=C(NCc1ccccn1)NC12CC3CC(CC(C3)C1)C2 | 1.18% (inactive)
44 | COc1cc(OC)c(OC)cc1/C=C1/C(=O)N=C(N)N1C | 0.61% (inactive)
45 | CC(NC(=O)/C=C/c1ccco1)c1nc2ccccc2n1Cc1ccccc1F (stereo not drawn) | -6.08% (inactive)
46 | O=c1c(-c2ccco2)[n+]([O-])c2ccccc2n1OCc1ccccc1 | 2.31% (inactive)
47 | Cc1c(Cl)cccc1NC(=O)CNCc1ccccc1F | 5.19% (inactive)
48 | O=C(CNCc1ccccc1Cl)Nc1ccccc1N1CCCCC1 | 28.3% (inactive)

Row | SMILES | inhibition
49 | CCCCn1c(N)c(N(CCOC)C(=O)CSCc2ccc(C)cc2)c(=O)[nH]c1=O | 3.5% (inactive)
50 | Cc1ccc(NC(=O)CN(C)S(=O)(=O)c2cccs2)cc1C | 2.54% (inactive)
51 | CCN=C1S/C(=C\c2sccc2C)C(=O)N1CC | 8.79% (inactive)
52 | CSc1ccccc1C(=O)NCc1ccc2c(c1)OCO2 | 3.84% (inactive)
53 | CC(C(=O)Nc1ccc2c(c1)OCO2)N(C)CC(=O)Nc1ccccc1Cl (stereo not drawn) | 6.56% (inactive)
54 | COc1ccc2c(c1)[nH]c1c(=O)n(/N=C/c3ccc(OC)c(COc4ccccn4)c3)cnc12 | 6.37% (inactive)
55 | CC(C)N1C(=O)S/C(=C/c2ccc(Sc3nc4ccccc4[nH]3)o2)C1=O | 12.6% (inactive)
56 | CC(C)N1C(=O)S/C(=C\c2ccc(-c3ccc(Cl)c(C(=O)O)c3)o2)C1=O | 14.4% (inactive)
57 | CCc1nc2ccccc2c(=O)n1NC(=O)c1c(O)c2ccccc2n(CC)c1=O | 11.3% (inactive)
58 | CCn1c(COc2ccc(Cl)cc2)nnc1SCC(=O)Nc1ccc2c(c1)OCCO2 | 9.81% (inactive)
59 | NC1=NC(=O)C(=Cc2ccccc2)S1 | -0.93% (inactive)
60 | COc1ccc(/C=C2\SC(c3ccc(C)cc3)=NC2=O)cc1OC | -0.09% (inactive)
61 | COc1cc(/C=C2/SC(=S)N(Cc3ccccc3)C2=O)ccc1O | 11.1% (inactive)
62 | COc1cc(/C=C2\SC(N)=NC2=O)ccc1OCC(=O)Nc1ccccc1C | 1.31% (inactive)
63 | O=C(CN1C(=O)S/C(=C\c2ccc(O)cc2)C1=O)c1ccccc1 | 2.23% (inactive)
64 | COc1ccc(/C=C2/SC(c3ccc(C)cc3)=NC2=O)cc1OC | 11.7% (inactive)
65 | COc1ccc(C2=NN(c3ccccc3)C(=O)/C2=C\c2ccc(O)c(OC)c2)cc1 | 4.88% (inactive)
66 | COc1ccc(/C=C2\SC(N)=NC2=O)cc1 | 3.78% (inactive)
67 | COc1ccc(N2CC(C(=O)Nc3nnc(SCC(=O)N4CCOCC4)s3)CC2=O)cc1 (stereo not drawn) | 10.3% (inactive)
68 | CCCn1c(SCC(=O)Nc2cc(Cl)ccc2OC)nc(O)cc1=O | 4.2% (inactive)
69 | CCOC(=O)C(CC)Sc1nc2c(c(=O)[nH]c(=O)n2C)n1C/C=C(/C)Cl (stereo not drawn) | 13.4% (inactive)
70 | CCc1cccc(NC(=O)CSc2nnc(Cc3ccc(OC)cc3)c(=O)[nH]2)c1 | 6.26% (inactive)
71 | CC(=O)c1cccc(Nc2cc(C)nc3c(C)cc(C)cc23)c1 | 11% (inactive)
72 | CC(=O)Nc1cccc2c1C(=O)N(c1ccccc1C)C2=O | 9.72% (inactive)

Row | SMILES | inhibition
73 | Cc1ccnc(NC(=O)Cn2c(=O)oc3ccccc32)c1 | 6.21% (inactive)
74 | Cn1cccc1/C=C1\SC(=O)N(c2ccc(O)cc2)C1=O | 0.13% (inactive)
75 | Cc1ccc(NC(=O)CN2C(=O)S/C(=C\c3cccn3C)C2=O)cc1 | 2.72% (inactive)
76 | N/C(Cc1cccs1)=N\OC(=O)COc1ccc(Br)cc1 | 0.69% (inactive)
77 | CSc1ccc(CN(C)CC(=O)NCc2ccccc2)cc1 | 4.61% (inactive)
78 | CN(CC(=O)NCc1ccc(F)cc1)Cc1cccc(Cl)c1 | 5.16% (inactive)
79 | COc1ccc(CNC(=O)CN(C)Cc2ccc(SC)cc2)cc1 | 9.14% (inactive)
80 | COc1ccc(CNC(=O)CCOc2ccc(C(C)(C)C)cc2)cc1 | 4.83% (inactive)
81 | Cc1cccc(NC(=O)C2(C)CC3c4ccccc4C2c2ccccc23)c1C (stereo not drawn) | 4.55% (inactive)
82 | CC(C)(C)OC(=O)N[C@@H](Cc1ccccc1)C(=O)NCC1CCC(C(=O)N[C@@H](CC(=O)O)C(=O)O)CC1 (stereo partly drawn) | -2.85% (inactive)
83 | O=S(=O)(c1ccccc1)N1CCN(C2CCN(Cc3ccccc3)CC2)CC1 | 9.41% (inactive)
84 | COc1ccccc1N1CCN(C2CCN(S(=O)(=O)c3ccc(C)cc3)CC2)CC1 | -5.5% (inactive)
85 | COc1ccc(S(=O)(=O)N2CCN(C3CCN(Cc4ccccc4)CC3)CC2)cc1 | 8.39% (inactive)
86 | CCOC(=O)N1CCC(N2CCN(S(=O)(=O)c3ccc(OC)cc3)CC2)CC1 | 20.1% (inactive)
87 | COc1ccc(S(=O)(=O)N2CCN(Cc3ccccc3)CC2)cc1 | 5.15% (inactive)
88 | CCOC(=O)N1CCC(N2CCN(S(=O)(=O)c3ccc(C)cc3)CC2)CC1 | 22.2% (inactive)
89 | O=S(=O)(c1ccc(Cl)cc1)N1CCN(C2CCN(Cc3ccccc3)CC2)CC1 | 2.66% (inactive)
90 | COc1ccccc1N1CCN(C2CCN(S(=O)(=O)c3ccc4ccccc4c3)CC2)CC1 | 4.9% (inactive)
91 | O=c1c2ccccc2nnn1CSc1ccccc1F | 8.16% (inactive)
92 | Cc1cccc(C(=O)NCC(=O)NC2CCC(C)CC2)c1 (stereo not drawn) | 3.71% (inactive)
93 | O=C(CSc1c2c(nc3ccccc13)CCC2)N1CCCC1 | 10.3% (inactive)
